According to PubChem BioAssay AID1159580 (chemical genetic matrix, 2015):
Hit rate of the full screen: of about 5,500 compounds, about 2,000 (36%) were called active. Not shown: some 18% with an inconclusive outcome. No stated cut-off is given here; in the data, active means normalized growth mostly below about 0.91 (no sharp cut-off); inconclusive means no clear call, values can overlap the other calls; inactive means mostly above about 0.92. This is one part of the list.

Assay: chemical genetic growth profiling, strain panel (AID 1159580);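 further: tested at 20 µM; growth read once vehicle control cultures reached saturation at 30 °C; 1 = growth at the plate median or of vehicle wells; lower values mean less growth of the strain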
Details: S. cerevisiae deletion strains, growth OD
[1] = locus YAR019C, strain CDC15, hits give low values
[2] = locus YBL105C, strain PKC1, hits give low values
[3] = locus YBR135W, strain CKS1, hits give low values
[4] = locus YBR136W, strain MEC1, hits give low values
[5] = locus YBR160W, strain CDC28, hits give low values
[6] = locus YDL017W, strain CDC7, hits give low values
[7] = locus YDL028C, strain MPS1, hits give low values
[8] = locus YDL101C, strain DUN1, hits give low values
[9] = locus YDL108W, strain KIN28, hits give low values
[10] = locus YDL132W, strain cdc53, hits give low values
[11] = locus YDL214C, strain PRR2, hits give low values
[12] = locus YDR052C, strain DBF4, hits give low values
[13] = locus YDR054C, strain cdc34, hits give low values
[14] = locus YDR226W, strain ADK1, hits give low values
[15] = locus YDR477W, strain SNF1, hits give low values
[16] = locus YER123W, strain YCK3, hits give low values
[17] = locus YER133W, strain GLC7, hits give low values
[18] = locus YFL009W, strain cdc4, hits give low values
[19] = locus YFL029C, strain CAK1, hits give low values
[20] = locus YFR003C, strain YPI1, hits give low values
[21] = locus YFR019W, strain FAB1, hits give low values
[22] = locus YFR028C, strain CDC14, hits give low values
[23] = locus YGR040W, strain KSS1, hits give low values
[24] = locus YGR052W, strain FMP48, hits give low values
[25] = locus YGR092W, strain DBF2, hits give low values
[26] = locus YHR030C, strain SLT2, hits give low values
[27] = locus YHR079C, strain IRE1, hits give low values
[28] = locus YHR082C, strain KSP1, hits give low values
[29] = locus YHR205W, strain SCH9, hits give low values
[30] = locus YIL147C, strain SLN1, hits give low values
[31] = locus YJL095W, strain BCK1, hits give low values
[32] = locus YJL128C, strain PBS2, hits give low values
[33] = locus YJL157C, strain FAR1, hits give low values
[34] = locus YJR016C, strain ILV3, hits give low values
[35] = locus YJR066W, strain TOR1 (second series), hits give low values
[36] = locus YJR066W, strain TOR1, hits give low values
[37] = locus YKL048C, strain ELM1, hits give low values
[38] = locus YKL067W, strain YNK1, hits give low values
[39] = locus YKL101W, strain HSL1, hits give low values
[40] = locus YKL193C, strain SDS22, hits give low values
[41] = locus YKL203C, strain TOR2, hits give low values
[42] = locus YLR113W, strain HOG1, hits give low values
[43] = locus YLR133W, strain CKI1, hits give low values
[44] = locus YLR403W, strain SFP1, hits give low values
[45] = locus YML070W, strain DAK1, hits give low values
[46] = locus YMR001C, strain CDC5, hits give low values
[47] = locus YMR205C, strain PFK2 (second series), hits give low values
[48] = locus YMR277W, strain FCP1, hits give low values
[49] = locus YNL006W, strain LST8, hits give low values
[50] = locus YNL020C, strain ARK1, hits give low values
[51] = locus YNL161W, strain CBK1, hits give low values
[52] = locus YNL183C, strain NPR1, hits give low values
[53] = locus YNL207W, strain RIO2, hits give low values
[54] = locus YNL222W, strain SSU72, hits give low values
[55] = locus YNL307C, strain MCK1 (second series), hits give low values
[56] = locus YOL078W, strain AVO1, hits give low values
[57] = locus YOL136C, strain PFK27, hits give low values
[58] = locus YOR061W, strain CKA2, hits give low values
[59] = locus YOR119C, strain RIO1, hits give low values
[60] = locus YOR231W, strain MKK1, hits give low values
[61] = locus YOR329C, strain SCD5, hits give low values
[62] = locus YPL031C, strain PHO85, hits give low values
[63] = locus YPL153C, strain RAD53, hits give low values
[64] = locus YPL204W, strain HRR25, hits give low values
[65] = locus YPL209C, strain IPL1, hits give low values
[66] = locus YPL256C, strain CLN2, hits give low values
[67] = locus YPR025C, strain CCL1, hits give low values
[68] = locus YPR106W, strain ISR1, hits give low values
[69] = locus YPR111W, strain DBF20, hits give low values
[70] = strain NNK1, hits give low values
[71] = strain TSCII, hits give low values

Measured: normalized growth

COc1cccc(NC(=S)NC2CC(C)CC(C)(C)C2)c1 (configuration not stated)
inactive: [1] 0.986 | [2] 0.986 | [3] 0.973 | [4] 0.985 | [5] 0.978 | [6] 0.984 | [7] 0.99 | [8] 0.975 | [9] 0.989 | [10] 0.984 | [11] 0.986 | [12] 0.99 | [13] 0.967 | [14] 0.972 | [15] 0.98 | [16] 0.962 | [17] 0.962 | [18] 0.98 | [19] 0.99 | [20] 0.984 | [21] 1.02 | [22] 0.966 | [23] 0.979 | [24] 1.02 | [25] 0.895 | [26] 0.927 | [27] 0.922 | [28] 1.08 | [29] 0.995 | [30] 0.981 | [31] 0.929 | [32] 0.954 | [33] 0.976 | [34] 0.986 | [35] 0.979 | [36] 1.07 | [37] 0.989 | [38] 0.983 | [39] 0.996 | [40] 0.981 | [41] 1.03 | [42] 0.957 | [43] 0.979 | [44] 0.938 | [45] 0.978 | [46] 0.984 | [47] 1 | [48] 0.988 | [49] 0.984 | [50] 0.974 | [51] 0.971 | [52] 1.07 | [53] 0.967 | [54] 1 | [55] 0.977 | [56] 0.985 | [57] 0.964 | [58] 0.986 | [59] 1.04 | [60] 1.05 | [61] 0.984 | [62] 0.973 | [63] 0.964 | [64] 0.949 | [65] 0.99 | [66] 0.984 | [67] 0.988 | [68] 0.994 | [69] 0.991 | [70] 0.982 | [71] 0.976

S=C(NNC(=S)NC1CC2C=CC1C2)Nc1ccc(Br)c(Cl)c1 (configuration not stated)
inactive: [1] 0.981 | [2] 0.987 | [3] 0.986 | [4] 0.976 | [5] 0.984 | [6] 0.986 | [7] 0.979 | [8] 0.989 | [9] 0.989 | [10] 0.987 | [11] 0.948 | [12] 0.994 | [13] 0.976 | [14] 0.982 | [15] 0.932 | [16] 0.931 | [17] 0.922 | [18] 0.98 | [19] 0.982 | [20] 0.985 | [21] 0.993 | [22] 0.986 | [23] 0.939 | [24] 0.954 | [25] 0.922 | [26] 0.889 | [27] 0.954 | [28] 1.03 | [29] 0.972 | [30] 0.983 | [31] 0.927 | [32] 0.943 | [33] 0.927 | [34] 0.984 | [35] 0.972 | [36] 1.05 | [37] 0.982 | [38] 0.94 | [39] 0.961 | [40] 0.975 | [41] 0.994 | [42] 0.896 | [43] 0.959 | [44] 0.939 | [45] 0.942 | [46] 0.984 | [47] 0.957 | [48] 0.983 | [49] 0.984 | [50] 0.952 | [51] 0.982 | [52] 1.04 | [53] 0.977 | [54] 0.991 | [55] 0.956 | [56] 0.984 | [57] 0.964 | [58] 0.947 | [59] 0.994 | [60] 0.963 | [61] 0.993 | [62] 0.928 | [63] 0.932 | [64] 0.939 | [65] 0.986 | [66] 0.987 | [67] 0.987 | [68] 0.981 | [69] 0.983 | [70] 0.983 | [71] 0.985
